Reference: PubChem BioAssay (Tox21)
Values joined by “and” are separate entries in the source; they are usually repeats but may differ in a detail not shown here. Equal entries are not always repeated. Records with an inconclusive call do not appear. A number with no mark means an inactive call. Active and inactive are the calls of the source. The call rests on the fitted dose curve.

assay: qHTS assay to identify small molecule agonists of the endoplasmic reticulum stress response signaling pathway - cell viability counter screen (AID 1159517); details: ESRE-bla HeLa viability, CellTiter-Glo luminescence, 5 h; series mostly up to 61 µM; activity change, negative = cytotoxicity: at the top concentration; further: nearly all actives have a fitted effect of over 50% in size
From the text: U.S. Tox21 Program National Center for Advancing Translational Sciences [NCATS] NIH Chemical Genomics Center [NCGC] U.S. Environmental Protection Agency [EPA] National Institutes of Environmental Health Sciences [NIEHS] National Toxicology Program [NTP] U.S. Food and Drug Administration [FDA] Tox21 Assay Overview: Endoplasmic Reticulum (ER) plays an important role in cellular signaling, protein folding/maturation, stress response, lipid biosynthesis, calcium storage and release etc. Under stress conditions, proteins in ER misfold or unfold, and leading to the expression of ER stress responsive genes. ER stress has been associated with a variety of pathophysiological conditions such as cancer, inflammation, neurodegenerative diseases, diabetes, ischemic heart disease etc. To identify the compounds that induce ER stress response, an ER stress reporter cell line, CellSensor ESRE-bla HeLa (Life Technologies, Carlsbad, CA) containing a beta-lactamase reporter gene under control of the Endoplasmic reticulum Stress Response Element (ESRE) was used to screen Tox21 10K compound library. The cytotoxicity of the Tox21 compound library against the ESRE-bla HeLa cell line was tested in parallel by measuring cell viability using the CellTiter-Glo assay in the same wells.
Tox21 Assay Protocol Summary: ESRE-bla HeLa cells were dispensed at 1,500 cells/6 uL of assay medium per well into black wall/clear-bottom 1536-well plates using a Multidrop Combi (ThermoFisher Scientific, Waltham, MA) dispenser. After the assay plates were incubated at 37 C and 5% CO2 for an overnight, 23 nL of compounds dissolved in DMSO, positive controls or DMSO only was transferred to the assay plate by a Pintool station (Kalypsys, San Diego, CA). The assay plates were incubated at 37 C and 5% CO2 for 5 hr. One uL of LiveBLAzer B/G FRET substrate (Life Technologies) was added using a FRD (Flying Reagent Dispenser, Aurora Discovery, San Diego, CA) and the plates were incubated at room temperature for 2 hr. Fluorescence intensity (405 nm excitation, 460 nm and 530 nm emissions) was measured using an Envision plate reader (PerkinElmer, Shelton, CT). For cytotoxicity, 4 ul/well of CellTiter-Glo reagent was added into the assay plates using an FRD. After 30 min incubation at room temperature, the luminescence intensity was measured using a ViewLux plate reader (PerkinElmer).
On the % scale 0 is the no-effect control and ±100 the full control effect; potency means the concentration at half of the fitted maximal effect.

| SMILES | activity change, negative = cytotoxicity | Potency |
| --- | --- | --- |
| C[n+]1c2cc(N)ccc2cc2ccc(N)cc21 (tested in a mixture with another compound) | -18.1% | – |
| CCCCCCCCCCCCCOP(=O)(O)O | – | 30.9 µM (active) |
| CCCCCCCOC(=O)c1ccc(O)cc1 | – | 54.9 µM (active) |
| NC(=O)c1ccccc1N | 2.62% [at 78.8 µM] | – |
| O=C(Nc1ccc(Cl)cc1)Nc1ccc(Cl)c(C(F)(F)F)c1 | – | 21.3 µM (active) |
| CCc1cccc(C)c1 | 2.42% [at 78.8 µM] | – |
| Oc1c(Br)cc(Br)c2cccnc12 | 23.7% | – |
| O=C1c2c(O)ccc([N+](=O)[O-])c2C(=O)c2c([N+](=O)[O-])ccc(O)c21 | – | 24.3 µM (active) |
| C=C1C(C)(C)[C@@]2(Cl)C(Cl)[C@]1(Cl)C(Cl)(Cl)C2(Cl)Cl (stereo not given in full) | – | 48.1 µM (active) |
| CCN(CC)c1ccc(N)cc1 | 20.4% [at 78.8 µM] | – |
| CCO[Si](CCCSSSSCCC[Si](OCC)(OCC)OCC)(OCC)OCC | -29.8% | – |
| CC(COC(=O)c1ccccc1)OC(=O)c1ccccc1 (stereo not given) | -0.036% | – |
| O=C(O)Cc1ccc(OCCNC[C@H](O)c2ccccc2)cc1 | -18.7% | – |
| Clc1ccc(C(Cn2ccnc2)OCc2c(Cl)cccc2Cl)c(Cl)c1 (stereo not given) | -22.5% | – |
| N[C@@H](CSSC[C@H](N)C(=O)O)C(=O)O | 2.61% [at 0.628 µM] | – |
| CCC(C)c1cc([N+](=O)[O-])cc([N+](=O)[O-])c1OC(=O)OC(C)C (stereo not given) | – | 34.7 µM (active) |
| Cc1cc(Nc2ccc(O)cc2)ccc1N | -19.1% | – |
| Clc1ccccc1CN1CCc2sccc2C1 | -4.67% | – |
| CCN=C1C=CC(=C(c2ccc(N(CC)CC)cc2)c2ccc(N(CC)CC)cc2)c2ccccc21 | – | 38.7 µM (active) |
| C=CC(=O)OCCC#N | -24.1% [at 78.8 µM] | – |

| SMILES | activity change, negative = cytotoxicity | Potency |
| --- | --- | --- |
| C1CC(COCC2CO2)CCC1COCC1CO1 (stereo not given) | 2.37% | – |
| C=C(c1ccc(C(=O)O)cc1)c1cc2c(cc1C)C(C)(C)CCC2(C)C | – | 24.5 µM (active) and 19 µM (active) |
| NCCCC(O)(P(=O)(O)O)P(=O)(O)O | 6.89% | – |
| O=C1OC(OC(=O)c2cccnc2Nc2cccc(C(F)(F)F)c2)c2ccccc21 (stereo not given) | -17.5% | – |
| CC(=O)Oc1ccc(C2(c3ccc(OC(C)=O)cc3)Oc3ccccc3NC2=O)cc1 | 9.5% | – |
| CC(C)c1cccc(C(C)C)c1N1C(=O)c2ccc(O)cc2C1=O | -22% | – |
| Cc1c(C(=O)O)cccc1[N+](=O)[O-] | 11.3% [at 78.8 µM] | – |
| CNCC[C@H](Oc1cccc2ccccc12)c1cccs1 | -12.6% | – |
| CN1[C@@H]2CC[C@H]1CC(OC(=O)C(CO)c1ccccc1)C2 (stereo not given in full) | – | inactive |
| COc1cc(C(C)C)c2c(c1)S(=O)(=O)N(COc1cc(=O)n3cccc(OCCN4CCCCC4)c3n1)C2=O | -0.234% [at 28.5 µM] | – |
| N#CSCSc1nc2ccccc2s1 | – | 12.3 µM (active) |
| NCCCCCCNCCCCCCN | 1.74% | – |
| CCCCCCCC/C=C/CCCOC(C)=O | 6.39% | – |
| c1cc2c3c(c1)ccc1cccc(c13)C2 | 0.147% [at 78.8 µM] | – |
| CC1CCCNC1 (stereo not given) | 19.1% | – |
| O=S(=O)(O)CCCN1CCOCC1 | 5.44% | – |
| Cc1c(C)n(Cc2ccccc2)c2ccc(C(=O)OCCN(C)C)cc12 | 10.7% | – |
| CCCN(CCc1cccs1)[C@H]1CCc2c(O)cccc2C1 | -17.7% | – |
| CCC1(c2cnc[nH]2)Cc2ccccc2C1 | -21.2% | – |
| CC(C)N=C(N)/N=C(\N)Nc1ccc(Cl)cc1 | 11.6% | – |
